Experimental data taken from ChEMBL document CHEMBL3988442, “University of Dundee, Small-Polar-MMV Screening Library” (2021).
For some assays here: Results with a measured potency or affinity are listed apart.

Columns and labels:
Parameters in all cases: scale not given: direction of the effect not stated beside the values
[1] = target: Protein translocase subunit SecA (Escherichia coli (strain K12)) (UniProt P10408); experiment: Assay to Identify E. coli SecA ATPase Inhibitors; format: functional; conditions: 30 µM
Protein translocase subunit SecA (Escherichia coli (strain K12)), sequence (P10408 whole entry): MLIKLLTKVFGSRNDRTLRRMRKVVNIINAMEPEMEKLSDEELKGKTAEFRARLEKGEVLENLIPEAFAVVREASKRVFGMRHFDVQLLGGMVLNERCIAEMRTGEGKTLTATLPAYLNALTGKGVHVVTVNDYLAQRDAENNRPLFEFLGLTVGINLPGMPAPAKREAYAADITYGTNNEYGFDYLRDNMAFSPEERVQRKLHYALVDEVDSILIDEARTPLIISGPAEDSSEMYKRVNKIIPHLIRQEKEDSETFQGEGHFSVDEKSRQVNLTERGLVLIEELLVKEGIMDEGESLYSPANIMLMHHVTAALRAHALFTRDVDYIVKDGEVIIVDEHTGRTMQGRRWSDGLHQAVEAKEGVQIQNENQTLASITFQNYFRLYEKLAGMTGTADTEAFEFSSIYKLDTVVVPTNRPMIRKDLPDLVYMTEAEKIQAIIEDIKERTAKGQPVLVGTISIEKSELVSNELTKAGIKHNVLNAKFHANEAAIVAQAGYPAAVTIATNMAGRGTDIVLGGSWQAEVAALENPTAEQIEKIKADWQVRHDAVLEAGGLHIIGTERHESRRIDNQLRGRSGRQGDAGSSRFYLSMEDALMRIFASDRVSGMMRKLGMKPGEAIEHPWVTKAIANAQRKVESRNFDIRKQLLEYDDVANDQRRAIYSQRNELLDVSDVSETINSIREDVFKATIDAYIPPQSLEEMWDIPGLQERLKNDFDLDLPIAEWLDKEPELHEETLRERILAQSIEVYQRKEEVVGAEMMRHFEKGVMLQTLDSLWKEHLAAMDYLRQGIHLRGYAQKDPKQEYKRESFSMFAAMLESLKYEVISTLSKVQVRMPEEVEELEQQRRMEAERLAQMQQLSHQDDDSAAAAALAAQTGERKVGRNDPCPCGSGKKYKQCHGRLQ

[2] = target: T1, Ubiquitin-activating enzyme e1, putative (Leishmania donovani (strain BPK282A1)) (UniProt E9BSI1); experiment: Leishmania donovani Ubiquitin Activating Enzyme (LdE1); format: functional; conditions: 30 µM
T1 sequence (whole entry): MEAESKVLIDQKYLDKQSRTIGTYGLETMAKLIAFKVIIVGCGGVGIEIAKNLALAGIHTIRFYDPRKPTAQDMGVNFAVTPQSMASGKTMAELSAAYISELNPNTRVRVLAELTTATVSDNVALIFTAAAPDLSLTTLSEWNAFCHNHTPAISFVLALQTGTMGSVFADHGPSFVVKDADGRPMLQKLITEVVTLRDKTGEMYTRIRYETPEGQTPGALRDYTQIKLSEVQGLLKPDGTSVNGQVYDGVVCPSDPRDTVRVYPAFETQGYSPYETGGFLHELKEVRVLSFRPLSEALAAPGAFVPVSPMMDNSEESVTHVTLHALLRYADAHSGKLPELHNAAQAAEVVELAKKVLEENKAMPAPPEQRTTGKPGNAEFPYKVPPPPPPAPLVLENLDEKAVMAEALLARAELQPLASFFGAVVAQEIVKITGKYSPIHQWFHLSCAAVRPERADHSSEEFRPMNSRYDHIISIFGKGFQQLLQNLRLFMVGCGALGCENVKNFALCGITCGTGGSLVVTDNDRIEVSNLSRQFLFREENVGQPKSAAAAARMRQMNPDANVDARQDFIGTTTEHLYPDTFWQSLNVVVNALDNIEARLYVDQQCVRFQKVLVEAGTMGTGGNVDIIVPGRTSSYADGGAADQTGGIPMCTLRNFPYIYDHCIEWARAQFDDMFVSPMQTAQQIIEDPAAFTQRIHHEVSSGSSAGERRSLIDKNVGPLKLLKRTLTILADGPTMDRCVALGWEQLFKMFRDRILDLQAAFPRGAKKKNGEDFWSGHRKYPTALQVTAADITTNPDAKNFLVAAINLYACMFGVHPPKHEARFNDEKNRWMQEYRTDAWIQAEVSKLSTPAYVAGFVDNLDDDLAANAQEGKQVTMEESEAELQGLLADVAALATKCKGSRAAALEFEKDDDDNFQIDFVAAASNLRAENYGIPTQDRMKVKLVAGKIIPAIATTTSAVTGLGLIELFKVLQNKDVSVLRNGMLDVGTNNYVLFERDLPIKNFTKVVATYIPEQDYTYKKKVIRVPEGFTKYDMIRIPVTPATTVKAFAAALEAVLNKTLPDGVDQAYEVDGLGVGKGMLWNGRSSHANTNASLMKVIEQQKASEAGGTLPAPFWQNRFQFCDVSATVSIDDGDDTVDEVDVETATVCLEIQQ

[3] = target: Sialic acid-binding Ig-like lectin 9 (Homo sapiens) (UniProt Q9Y336); experiment: Hs-Siglec9 ALPHAscreen SOP 20170721; conditions: 10 µM
Sialic acid-binding Ig-like lectin 9 (Homo sapiens), sequence (Q9Y336 whole entry): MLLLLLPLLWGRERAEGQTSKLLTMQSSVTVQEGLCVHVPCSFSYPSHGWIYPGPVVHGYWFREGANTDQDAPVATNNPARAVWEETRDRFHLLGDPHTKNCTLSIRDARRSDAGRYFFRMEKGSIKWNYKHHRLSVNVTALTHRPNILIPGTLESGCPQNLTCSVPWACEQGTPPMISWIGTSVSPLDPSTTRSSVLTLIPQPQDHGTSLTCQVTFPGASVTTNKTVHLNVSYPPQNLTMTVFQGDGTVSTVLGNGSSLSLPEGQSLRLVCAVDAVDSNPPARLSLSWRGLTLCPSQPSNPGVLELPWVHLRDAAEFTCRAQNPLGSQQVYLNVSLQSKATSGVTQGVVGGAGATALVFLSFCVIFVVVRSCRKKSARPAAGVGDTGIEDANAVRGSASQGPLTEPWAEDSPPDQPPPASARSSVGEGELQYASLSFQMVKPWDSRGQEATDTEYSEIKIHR

Trypanosoma cruzi = experiment: Trypanosoma cruzi phosphomannomutase and mannose-1-phosphate guanylyltransferase assay; format: functional; conditions: 10 µM
[4] = target: T2, Arginase-2, mitochondrial (Homo sapiens) (UniProt P78540); experiment: in vitro enzyme assay to detect the production of urea directly proportional to the activity of Arginase II; format: functional; conditions: 33.3 µM; also: in the data most compounds retested in dose-response had high values
T2 sequence (whole entry): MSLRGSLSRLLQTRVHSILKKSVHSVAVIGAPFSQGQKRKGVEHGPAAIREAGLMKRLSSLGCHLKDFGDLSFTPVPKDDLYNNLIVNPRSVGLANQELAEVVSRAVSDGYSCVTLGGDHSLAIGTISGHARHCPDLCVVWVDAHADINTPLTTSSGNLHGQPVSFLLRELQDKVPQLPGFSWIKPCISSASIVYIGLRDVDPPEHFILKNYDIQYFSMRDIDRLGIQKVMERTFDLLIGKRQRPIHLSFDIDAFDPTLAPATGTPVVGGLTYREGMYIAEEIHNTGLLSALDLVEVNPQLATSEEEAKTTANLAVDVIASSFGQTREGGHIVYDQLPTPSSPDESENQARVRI

[5] = target: T3, Proteasome subunit beta (Trypanosoma cruzi) (UniProt O96673); experiment: Trypanosoma cruzi proteasome chymotrypsin-like activity (TcProtChymo) assay.; also: in the data most compounds retested in dose-response had high values; format: functional; conditions: 9.37 µM
T3 sequence (whole entry): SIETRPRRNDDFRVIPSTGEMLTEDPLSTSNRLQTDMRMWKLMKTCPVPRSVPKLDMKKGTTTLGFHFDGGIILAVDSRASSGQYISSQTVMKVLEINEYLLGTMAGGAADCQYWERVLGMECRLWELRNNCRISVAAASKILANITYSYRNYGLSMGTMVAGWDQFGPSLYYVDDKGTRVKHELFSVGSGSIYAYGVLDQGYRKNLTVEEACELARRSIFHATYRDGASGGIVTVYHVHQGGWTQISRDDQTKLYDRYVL

Homo sapiens = organism: Homo sapiens; experiment: To identify inhibition of the IFN signalling (Jak-Stat) pathway via expression of an eGFP reporter gene under the control of an IFN-stimulated response element (ISRE) containing MxA promoter.; format: functional; conditions: 30 µM
[6] = target: T4, Tyrosyl-tRNA synthetase, putative (Trypanosoma cruzi (strain CL Brener)) (UniProt Q4DSP6); experiment: Trypanosoma cruzi tyrosyl tRNA synthetase (TcYRS) _High Tyrosine SOP; format: functional; conditions: 30 µM; also: in the data most compounds retested in dose-response had high values
T4 sequence (whole entry): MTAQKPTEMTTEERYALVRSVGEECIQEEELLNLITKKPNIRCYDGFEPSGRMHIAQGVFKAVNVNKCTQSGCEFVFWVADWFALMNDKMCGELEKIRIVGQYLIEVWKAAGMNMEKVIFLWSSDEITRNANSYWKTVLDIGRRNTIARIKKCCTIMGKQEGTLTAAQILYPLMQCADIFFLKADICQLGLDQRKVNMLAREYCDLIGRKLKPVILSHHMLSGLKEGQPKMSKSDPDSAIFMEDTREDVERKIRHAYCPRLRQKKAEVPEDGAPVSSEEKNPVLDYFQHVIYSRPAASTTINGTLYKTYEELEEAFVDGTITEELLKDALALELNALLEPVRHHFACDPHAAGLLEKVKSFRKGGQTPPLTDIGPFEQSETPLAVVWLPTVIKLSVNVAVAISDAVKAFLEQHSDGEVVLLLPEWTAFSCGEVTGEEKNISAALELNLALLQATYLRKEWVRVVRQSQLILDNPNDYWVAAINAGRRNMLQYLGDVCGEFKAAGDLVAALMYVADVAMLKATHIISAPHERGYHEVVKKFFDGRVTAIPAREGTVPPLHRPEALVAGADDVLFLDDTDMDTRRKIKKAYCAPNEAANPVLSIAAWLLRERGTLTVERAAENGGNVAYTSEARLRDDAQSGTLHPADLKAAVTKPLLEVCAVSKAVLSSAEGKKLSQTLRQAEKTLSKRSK

[7] = target: T4, Tyrosyl-tRNA synthetase, putative (Trypanosoma cruzi (strain CL Brener)); experiment: Trypanosoma cruzi tyrosyl tRNA synthetase (TcYRS) SOP; format: functional; conditions: 30 µM
[8] = target: Chromo domain-containing protein 1 (Saccharomyces cerevisiae (strain ATCC 204508 / S288c) (Baker's yeast)) (UniProt P32657); experiment: ScCHD-1 Enzyme Inhibition Assay; format: functional; conditions: 30 µM; also: in the data most compounds retested in dose-response had high values
Chromo domain-containing protein 1 (Saccharomyces cerevisiae (strain ATCC 204508 / S288c) (Baker's yeast)), sequence (P32657 whole entry, the tested form may be a part): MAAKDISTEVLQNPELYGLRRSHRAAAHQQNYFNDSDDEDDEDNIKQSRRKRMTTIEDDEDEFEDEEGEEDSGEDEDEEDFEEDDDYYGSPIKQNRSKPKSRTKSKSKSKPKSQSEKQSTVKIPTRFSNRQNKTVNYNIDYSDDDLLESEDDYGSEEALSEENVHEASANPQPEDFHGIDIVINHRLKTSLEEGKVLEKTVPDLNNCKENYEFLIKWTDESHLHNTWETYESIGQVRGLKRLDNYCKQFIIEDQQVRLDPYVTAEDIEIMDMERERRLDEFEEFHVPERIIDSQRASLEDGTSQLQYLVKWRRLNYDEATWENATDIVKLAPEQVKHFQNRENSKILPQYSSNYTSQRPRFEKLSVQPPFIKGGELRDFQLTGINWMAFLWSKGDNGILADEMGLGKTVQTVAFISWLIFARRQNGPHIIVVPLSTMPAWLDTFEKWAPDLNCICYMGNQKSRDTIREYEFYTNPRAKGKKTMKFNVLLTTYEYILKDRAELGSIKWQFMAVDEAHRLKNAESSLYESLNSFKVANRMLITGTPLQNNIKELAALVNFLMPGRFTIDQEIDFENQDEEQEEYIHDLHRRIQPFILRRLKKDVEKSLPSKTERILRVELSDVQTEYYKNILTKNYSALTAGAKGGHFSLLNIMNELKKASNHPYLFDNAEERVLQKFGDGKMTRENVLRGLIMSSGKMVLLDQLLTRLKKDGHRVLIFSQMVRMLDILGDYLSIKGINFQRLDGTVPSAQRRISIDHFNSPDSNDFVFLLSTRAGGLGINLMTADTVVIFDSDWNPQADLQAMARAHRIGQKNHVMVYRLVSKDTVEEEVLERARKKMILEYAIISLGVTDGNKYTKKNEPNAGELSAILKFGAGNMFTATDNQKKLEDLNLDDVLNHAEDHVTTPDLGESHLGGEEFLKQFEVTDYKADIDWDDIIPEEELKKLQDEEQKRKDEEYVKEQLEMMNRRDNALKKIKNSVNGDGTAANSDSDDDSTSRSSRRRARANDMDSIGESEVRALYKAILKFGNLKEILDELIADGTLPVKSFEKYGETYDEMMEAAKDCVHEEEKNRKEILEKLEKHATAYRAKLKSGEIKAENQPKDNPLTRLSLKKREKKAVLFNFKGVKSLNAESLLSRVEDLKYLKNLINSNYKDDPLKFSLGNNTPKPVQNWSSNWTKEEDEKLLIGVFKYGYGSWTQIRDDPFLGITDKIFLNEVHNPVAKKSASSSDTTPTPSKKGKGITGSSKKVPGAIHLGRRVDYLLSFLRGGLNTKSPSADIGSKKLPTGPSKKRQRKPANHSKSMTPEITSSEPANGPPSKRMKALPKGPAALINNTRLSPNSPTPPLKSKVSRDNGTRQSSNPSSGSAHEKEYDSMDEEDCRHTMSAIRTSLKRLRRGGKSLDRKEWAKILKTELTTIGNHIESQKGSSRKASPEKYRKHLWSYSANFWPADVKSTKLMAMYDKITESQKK

Row | SMILES | Percent Effect [1] [%] | Percent Effect [2] [%] | Percent Effect [3] [%] | Percent Effect (Trypanosoma cruzi) [%] | Percent Effect [4] [%] | Percent Effect [5] [%] | Percent Effect (Homo sapiens) [%] | Percent Effect [6] [%] | Percent Effect [7] [%] | Percent Effect [8] [%]
1 | Cc1cc(-c2nn(C)c(Cl)c2CN2CCOCC2CC(=O)O)no1 (stereo not given) | -6.59 | 10.8 | 10.3 | 5.92 | 15.7 | 12.2 | 22.2 | 7.98 | 12.2 | -0.504
2 | Cc1cc(N2CCC(CC(N)=O)CC2)nc(-c2ccncc2)n1 | -7.29 | 13 | 10.8 | -1.87 | 3.07 | 11.1 | -5.86 | 7.84 | 21.2 | -6.28
3 | COc1ncccc1CNC(=O)NCCNC(=O)c1ccco1 | -2.62 | 13.3 | -3.85 | 6.83 | 1.33 | 16 | 18.4 | 4.74 | 12.8 | -6.18
4 | CCN(CC1CCOC1)C(=O)Nc1ccc(OC)nc1 (stereo not given) | -0.796 | 17.9 | -22.4 | 2.35 | 2.46 | 18.2 | 15.6 | 2.39 | 22.9 | -7.72
5 | Cc1cc(C(=O)NCc2ccnc(N3CCN(C)CC3)c2)c(C)s1 | -2.97 | -28.2 | -3.6 | -0.657 | 3.69 | 3.67 | -0.506 | 8.13 | 20.5 | -3.48
6 | Cc1ccc(C(=O)N2CCN(Cc3ccsc3)CC2)n1C | -2.67 | 5.33 | 2.26 | -1.61 | 0.887 | 5.34 | -8.24 | 5.79 | 7.69 | -6.68
7 | COC[C@@]12CC[C@@H](N3CCOCC3)C[C@H]1CCN(c1ncccc1Cl)C2 | -6.53 | 13.5 | 12.5 | 4.56 | 10.8 | 7.02 | 2.53 | 5.85 | 19.5 | -2.53
8 | CCOC(=O)N1CCN(C(=O)c2ccc3ccn(C)c3c2)CC1 | -3.31 | 0 | 29 | 7.47 | -8.74 | 11.6 | 9.78 | 4.79 | 7.32 | 5.11
9 | C[C@H]1CN(Cc2cnn(C)c2)C[C@@]12CCN(Cc1cccnc1)C2=O | -2.17 | 11.7 | 0.906 | -5.07 | 4.57 | 4.21 | 23.4 | 6.76 | 2.5 | -3.65
10 | CC(C)(O)CN1CCN(C(=O)c2cc(Cl)cc3cccnc23)CC1 | -3.15 | -5.13 | 5.39 | 2.54 | 6.15 | 9.13 | -3.27 | 2.39 | 1.21 | -5.6
11 | CC(C)CN1CCC2(CCN(C(=O)c3ccc(F)cc3)CC2)C1=O | -1.91 | 19.5 | 0.691 | 1.5 | 0 | 6.27 | -20.9 | 11.6 | 22.5 | -8.66
12 | COc1ccc(CN(C)CC(=O)NC2(C)CCS(=O)(=O)C2)cc1F (stereo not given) | 0.854 | 0 | 4.26 | -5.42 | 4.88 | 2.8 | 17.4 | -0.526 | 0 | -1.6
13 | Cc1cnc(CN(C)C2CCN(CCc3cnn(C)c3)C2)o1 (stereo not given) | -3.84 | 0 | 0.368 | -1 | 2.66 | 3.65 | 2.79 | 4.74 | 5.13 | -8.2
14 | CC(=O)N(Cc1noc(C2CC2)n1)C1CCN(Cc2ccncc2)C1 (stereo not given) | -3.41 | 5.13 | -20.1 | 11.6 | -4.51 | 4.86 | 4.66 | 1.44 | 10.8 | -5.11
15 | COCC(=O)N1CCC(c2cc(C(F)(F)F)n3ccnc3n2)CC1 | -4.74 | 17.3 | 7.36 | 3.75 | 0.885 | 9.85 | 5.45 | 3.17 | 15 | -24.5
16 | CCN(Cc1cccc2c1OCO2)C(=O)C(C)c1cccnc1 (stereo not given) | -0.831 | 7.79 | 4.03 | 5.78 | 8.4 | -0.702 | 4.49 | 3.92 | 11.8 | -5.71
17 | O=C(NCc1ccccc1-n1cccn1)N1CCN2CCCCC2C1 (stereo not given) | -4.48 | 0 | 9.91 | 0.803 | 2.22 | 1.78 | -2.71 | 2.63 | 10.3 | -8
18 | CCc1nc(C2CCCN2C(=O)c2ccc3c(c2)nnn3CC)no1 (stereo not given) | -3.49 | 0 | 5.14 | -1.41 | 0 | 3.99 | 11.6 | 2.63 | 0 | -12.3
19 | CCC1=N[C@@]2(CC[C@@H]3CN(C(=O)NCc4ccccc4)C[C@@H]32)C(=O)N1 | -4.85 | 3.9 | -3.04 | 1.66 | -4.86 | 4.33 | -16.6 | 5.79 | 5.13 | -0.556
20 | CS(=O)(=O)N1CCC2(CC1)CC(CC(=O)N1CCCC1)c1ccccc12 (stereo not given) | -6.42 | 6.49 | 10.4 | -2.43 | -5.67 | 2.21 | -5.9 | 1.58 | -7.69 | 2.73
21 | CC(C)(C)C(=O)N1C[C@H](c2ccsc2)[C@H]2CN(Cc3cccs3)CC[C@H]21 | -0.241 | 17.3 | -5.01 | 2.37 | 2.65 | 17.1 | 56.8 | 2.12 | 17.5 | -22
22 | Cc1ccc(S(=O)(=O)N2CCOc3ccccc32)cc1C(N)=O | -0.964 | 10.3 | -14.2 | -4.79 | -2.87 | 10.5 | 34.9 | 0.478 | 8.43 | 17.3
23 | CCc1nc(CN2CCCN(C(=O)c3cn[nH]c3CC)CC2)cs1 | 0.744 | 17.9 | -17.5 | -0.282 | -6.97 | 10.2 | -6.8 | 6.22 | 13.2 | -6.17
